Screen size: about 310,000 compounds; about 11,000 (3.5%) were called active. Not shown: some 4% with an inconclusive outcome. This is one part of a sample in which actives are shown more often than they occur. Calls follow the shape of the dose curve; as a rule, active = well fitted inhibition curve with a large enough effect; inconclusive = small, poorly fitted or top-dose-only effect, or another doubt; inactive = no such curve, though single readings can be large or run the other way.

Among the data in PubChem BioAssay AID1490 (National Center for Advancing Translational Sciences (NCATS), 2009) are Potency and largest response in the series, negative = inhibition values, retold here.
Potency is read from the fitted curve at half-maximal effect.

The target in the assay is 4'-phosphopantetheinyl transferase ffp (Bacillus subtilis) (UniProt Q9F4F7). Briefly: qHTS Assay for Inhibitors of Bacillus subtilis Sfp phosphopantetheinyl transferase (PPTase).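 Also: the enzyme is Sfp with the accession as filed and its product quenches rhodamine fluorescence.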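 As to largest response in the series, negative = inhibition: 0% = enzyme reaction without inhibitor and -100% = no enzyme wells.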 The following applies: Biochemical Sfp PPTase activity. A digest of the protocol:
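Compounds were incubated with enzyme (final 15 nM) for 15 min at room temperature before substrate addition started the reaction. Fluorescence at 525 nm excitation, 598 nm emission was recorded immediately and after 30 minutes.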
(In general: qHTS replaces the single test concentration by a dilution series.)
For `O=C(NNC(=S)NCCCN1CCOCC1)c1ccncc1`, the Potency is 28.2 µM (active).

For `O=S(=O)(NC(=S)Nc1ccccc1)c1ccc(F)cc1`, the Potency was 20 µM (active).

Regarding `COC(=O)c1ccc(COc2ccc(/C=C/C(=O)c3ccc(OC)c(CSCC(=O)O)c3)cc2OC)cc1`, the largest response in the series, negative = inhibition was -20.4% (inactive).

Turning to `Cc1ccnc(NS(=O)(=O)c2ccc(NC(=O)c3ccc(S(=O)(=O)N4CCOCC4)cc3)cc2)n1`, the largest response in the series, negative = inhibition was 28.5% (inactive).

For the compound `COc1ccc(C2(O)C(=O)Nc3ccccc32)cc1` (stereo not drawn), the largest response in the series, negative = inhibition is 5.11% (inactive).

As for `CCCc1nc2c(c(=O)c3ccccc3n2C)c(=O)n1-c1cc(C)cc(C)c1`, the largest response in the series, negative = inhibition is -11.4% (inactive).

On to `O=C1CSC(=S)N1c1ccc(O)cc1`, for which the largest response in the series, negative = inhibition was -9.51% (inactive).

For `Cc1ccc(C(=O)N/C(=C\c2ccc(F)cc2)C(=O)NCCN2CCOCC2)cc1`, the largest response in the series, negative = inhibition is 8.47% (inactive).

Take `O=C(COC(=O)Cc1ccc(F)cc1)Nc1cc(S(=O)(=O)N2CCOCC2)ccc1N1CCCC1`: the largest response in the series, negative = inhibition was 11.4% (inactive).

With `COc1ccc(C(=O)NN2C(=O)C3C(c4ccccc4)C=CC(c4ccccc4)C3C2=O)cc1` (stereo not drawn), the largest response in the series, negative = inhibition was 33.4% (inactive).

For `CCN(CC)c1ccc(C(=O)N/N=C(\C)c2cccc(OC)c2)cc1`, the largest response in the series, negative = inhibition is -1.28% (inactive).

With `CCC(C)c1ccc(NC(=S)N2CCCC2)cc1` (stereo not drawn), the largest response in the series, negative = inhibition is 7.33% (inactive).

In the case of `Cc1ccc(C(=O)CNc2ccc(F)cc2)cc1`, the largest response in the series, negative = inhibition is -8.3% (inactive).

Consider `COc1ccc(CCNCc2c(-c3ccccc3)n(C)c3ccccc23)cc1`, for which the Potency was 79.4 µM (active).

As to `COc1ccc(NC(=O)c2sc3nc(C)nc(N4CCN(c5ccccn5)CC4)c3c2C)c(OC)c1`, the largest response in the series, negative = inhibition is -8.26% (inactive).

On to `CCCCCCC(O)(CCN1CCCCC1)c1ccccc1` (stereo not drawn), for which the largest response in the series, negative = inhibition was 9.61% (inactive).

Turning to `CC1=CCC2C(=O)N(c3cccc(C(=O)NC(C)c4ccccc4)c3)C(=O)C2C1` (stereo not drawn), the largest response in the series, negative = inhibition was 5.16% (inactive).

For the compound `CCc1ccccc1N(CC(=O)NCC1CCCO1)C(=O)CCC(=O)Nc1nccs1` (stereo not drawn), the largest response in the series, negative = inhibition was 11.3% (inactive).

Regarding `O=C(O)COc1nsnc1N1CCOCC1`, the largest response in the series, negative = inhibition is 18.9% (inactive).

`CCn1c(COc2ccccc2)nnc1SCC(=O)NCc1ccco1`: the largest response in the series, negative = inhibition is 21.1% (inactive).

On to `CCN(CC)CCN1C(=O)C(=O)/C(=C(/O)c2ccc(OC)c(OC)c2)C1c1ccccn1` (stereo not drawn), for which the Potency was 56.2 µM (active).

Take `CC(=O)NC(CC(=O)Nc1nc(-c2ccccc2)c(C(C)=O)s1)c1ccccc1` (stereo not drawn): the largest response in the series, negative = inhibition is 2.16% (inactive).

In the case of `CCc1nnc(NC(=O)/C=C/c2ccc(C)o2)s1`, the largest response in the series, negative = inhibition is 1.89% (inactive).

`COc1ccc(OC)c([C@H](O)CNC(=O)CN)c1`: the largest response in the series, negative = inhibition was 4.71% (inactive).

Consider `Cc1ccccc1CN1C[C@@H]2C[C@@H](c3cn(C)nc3-c3ccccc3)N3CCC[C@@]23C1=O`, for which the Potency is 3.16 µM (active).

For `CN(C)/C=C1/C(=O)Nc2ccccc21`, the largest response in the series, negative = inhibition was -6.73% (inactive).

Take `COc1ccccc1NC(=O)CCC(=O)N1CC(C)Oc2ccc(C)cc21` (stereo not drawn): the largest response in the series, negative = inhibition was 6.52% (inactive).

As to `C[n+]1ccccc1C1CCCC/C1=N\Nc1ccc([N+](=O)[O-])cc1[N+](=O)[O-]` (stereo not drawn), the largest response in the series, negative = inhibition is -1.83% (inactive).

Regarding `O=C(NCc1ccc(F)cc1)C1CCN(C(=O)Nc2ccc(F)cc2)CC1`, the largest response in the series, negative = inhibition was 9.57% (inactive).

Consider `CCOc1ccc(S(=O)(=O)NCCCn2ccnc2)cc1NC(C)=O`, for which the largest response in the series, negative = inhibition was 13.6% (inactive).

Regarding `Cc1nc([N+](=O)[O-])cn1CC(=O)Nc1ccc(Cl)cc1`, the largest response in the series, negative = inhibition was 16.2% (inactive).

As to `Cc1cc(=O)oc2c1ccc1ccccc12`, the largest response in the series, negative = inhibition was 3.98% (inactive).

For the compound `CCN(CC(=O)Nc1cccc(S(N)(=O)=O)c1)Cc1nc2ccccc2c(=O)[nH]1`, the Potency is 50.1 µM (active).

As for `COc1ccc(CNC(=O)c2cc(C(=O)C3CC3)c[nH]2)cc1`, the largest response in the series, negative = inhibition is 19.2% (inactive).

As for `CCCCCCCC/C=C\CCCCCCCC(=O)NCC(=O)O`, the largest response in the series, negative = inhibition was 8.62% (inactive).

In the case of `Cc1ccc(OCC(=O)Nc2ccccc2C(=O)NC2CC2)cc1C`, the largest response in the series, negative = inhibition was -9.75% (inactive).

Turning to `COC(=O)C(C(=O)OC)[C@@H]1CCCC(=O)C1`, the largest response in the series, negative = inhibition is -0.107% (inactive).

Regarding `CCOC(=O)c1c(NC(=O)CSc2nccc(=O)[nH]2)sc(C)c1C`, the largest response in the series, negative = inhibition is 2.75% (inactive).

As to `O=C1CCN(Cc2ccccc2)CCN1[C@H](CSc1ccccc1)c1ccccc1`, the largest response in the series, negative = inhibition was 2.51% (inactive).

On to `COC(=O)c1[nH]c2ccccc2c1NC(=O)CN1CCCc2ccccc21`, for which the Potency is 39.8 µM (active).

As to `O=C1CC(N2CCN(c3ccc(F)cc3)CC2)C(=O)N1c1ccccc1` (stereo not drawn), the largest response in the series, negative = inhibition is 0.505% (inactive).

For `C=C1CCN(C(CC(C)C)C(=O)N2CCOCC2)S(=O)(=O)c2ccccc21` (stereo not drawn), the largest response in the series, negative = inhibition was -9.91% (inactive).

For the compound `O=C(O)c1n[nH]nc1-c1ccccc1`, the Potency is 70.8 µM (active).

As to `COc1cccc(OC)c1C(=O)Nc1ccc2c(c1)n(C)c(=O)n2C`, the largest response in the series, negative = inhibition is 6.56% (inactive).

As to `Cc1ncn(C23CC4CC(CC(O)(C4)C2)C3)n1`, the largest response in the series, negative = inhibition is 17.6% (inactive).

Regarding `CCOc1ccc2nc(C(=O)N3CCCC(C)C3)sc2c1` (stereo not drawn), the Potency was 25.1 µM (active).

In the case of `Cc1cc(C)c2nc(N(CCN(C)C)C(=O)/C=C/c3cccs3)sc2c1`, the Potency is 89.1 µM (active).

`O=C(Nc1cc2ccccc2oc1=O)C1CCCCC1`: the largest response in the series, negative = inhibition is 26.6% (inactive).
